Results taken from paper PMC7862700, “An all-to-all approach to the identification of sequence-specific readers for epigenetic DNA modifications on cytosine”.

Experiments:
Test in all cases: DAPPL (digital affinity profiling via proximity ligation, sequencing); 10 mM Tris-HCl pH 7.5, 50 mM NaCl, 1 mM DTT, 4% glycerol, room temperature, 30 min; GST-TFs on glutathione beads, 16-mer random dsDNA library, 0.1% formaldehyde crosslink after washing; high values mean tight binding
Conditions in all cases: protein: recombinant; tags: N-terminal GST; dsDNA, one strand shown
FLI1 = target: T1, FLI1 (Homo sapiens, UniProt Q01543 1-452)
T1 sequence: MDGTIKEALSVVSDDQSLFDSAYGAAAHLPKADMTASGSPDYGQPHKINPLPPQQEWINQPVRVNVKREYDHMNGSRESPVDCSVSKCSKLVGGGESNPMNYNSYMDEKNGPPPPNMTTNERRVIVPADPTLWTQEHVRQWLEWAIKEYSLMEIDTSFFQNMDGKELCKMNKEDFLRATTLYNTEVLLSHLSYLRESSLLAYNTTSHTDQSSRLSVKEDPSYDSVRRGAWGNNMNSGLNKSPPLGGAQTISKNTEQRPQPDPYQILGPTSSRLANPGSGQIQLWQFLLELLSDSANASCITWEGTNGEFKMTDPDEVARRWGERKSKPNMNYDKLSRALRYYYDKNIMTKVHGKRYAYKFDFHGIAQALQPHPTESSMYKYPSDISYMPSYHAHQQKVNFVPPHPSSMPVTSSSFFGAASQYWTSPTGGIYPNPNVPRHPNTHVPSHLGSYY
Procedure, shortened: (§1)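 Beads coated with glutathione captured GST-fused human transcription factors that had been expressed in yeast, and the factors were then given DNA barcodes and pooled with a tag-only sample. The pools were incubated with 200 nmole of a random double-stranded 16-mer DNA library in Tris/NaCl/DTT/glycerol buffer for 30 min at room temperature, washed, crosslinked with 0.1% formaldehyde and proximity-ligated with BsaI/T4 ligase at 37 °C for 1 h. PCR amplification and Illumina NextSeq500 sequencing came last. Binding signal is each hexamer's read frequency for a factor divided by its frequency for the tag-only sample.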

ELK1 = target: T2, ELK1 (Homo sapiens, UniProt P19419 1-428)
T2 sequence: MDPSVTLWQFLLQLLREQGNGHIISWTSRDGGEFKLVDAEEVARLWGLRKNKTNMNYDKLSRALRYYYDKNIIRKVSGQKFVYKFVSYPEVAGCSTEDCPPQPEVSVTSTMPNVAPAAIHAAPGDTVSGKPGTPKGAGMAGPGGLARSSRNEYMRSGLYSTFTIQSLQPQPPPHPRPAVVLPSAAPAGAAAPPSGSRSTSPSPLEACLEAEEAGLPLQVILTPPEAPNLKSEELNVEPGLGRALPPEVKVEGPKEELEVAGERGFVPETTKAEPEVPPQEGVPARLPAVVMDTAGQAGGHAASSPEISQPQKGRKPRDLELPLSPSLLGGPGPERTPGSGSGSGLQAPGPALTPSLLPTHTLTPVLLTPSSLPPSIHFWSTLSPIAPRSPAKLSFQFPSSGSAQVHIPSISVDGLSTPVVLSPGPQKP
Procedure, shortened: as §1

GABPA = target: T3, GABPA (Homo sapiens, UniProt Q06546 1-454)
T3 sequence: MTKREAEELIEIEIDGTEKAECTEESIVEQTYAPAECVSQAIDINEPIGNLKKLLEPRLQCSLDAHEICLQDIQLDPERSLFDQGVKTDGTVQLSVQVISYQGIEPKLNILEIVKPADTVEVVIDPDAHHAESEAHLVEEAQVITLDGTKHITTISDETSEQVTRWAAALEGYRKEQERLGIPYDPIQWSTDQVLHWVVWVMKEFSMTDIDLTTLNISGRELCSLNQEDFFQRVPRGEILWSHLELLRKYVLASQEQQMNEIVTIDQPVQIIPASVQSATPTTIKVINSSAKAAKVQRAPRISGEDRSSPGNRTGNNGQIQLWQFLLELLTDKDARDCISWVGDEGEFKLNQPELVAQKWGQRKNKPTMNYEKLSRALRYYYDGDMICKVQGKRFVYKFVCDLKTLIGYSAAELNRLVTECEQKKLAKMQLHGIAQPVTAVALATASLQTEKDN
Procedure, shortened: as §1

ERG = target: T4, ERG (Homo sapiens, UniProt P11308 1-479)
T4 sequence: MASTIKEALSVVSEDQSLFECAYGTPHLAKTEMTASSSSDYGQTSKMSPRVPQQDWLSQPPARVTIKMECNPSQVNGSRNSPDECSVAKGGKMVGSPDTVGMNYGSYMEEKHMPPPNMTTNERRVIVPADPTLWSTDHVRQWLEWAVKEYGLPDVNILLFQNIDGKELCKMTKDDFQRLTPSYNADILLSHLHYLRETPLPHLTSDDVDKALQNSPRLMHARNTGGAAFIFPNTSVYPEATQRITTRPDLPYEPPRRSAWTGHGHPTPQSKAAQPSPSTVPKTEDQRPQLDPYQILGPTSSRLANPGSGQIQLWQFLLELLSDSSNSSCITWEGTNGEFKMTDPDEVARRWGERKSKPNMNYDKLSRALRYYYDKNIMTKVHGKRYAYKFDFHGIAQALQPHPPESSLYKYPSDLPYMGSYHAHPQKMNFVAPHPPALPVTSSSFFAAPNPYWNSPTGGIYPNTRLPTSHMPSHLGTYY
Procedure, shortened: as §1

ELF1 = ELF1 (Homo sapiens, UniProt P32519 1-619)
Procedure, shortened: as §1

EHF = target: T5, EHF (Homo sapiens, UniProt Q9NZC4 1-300)
T5 sequence: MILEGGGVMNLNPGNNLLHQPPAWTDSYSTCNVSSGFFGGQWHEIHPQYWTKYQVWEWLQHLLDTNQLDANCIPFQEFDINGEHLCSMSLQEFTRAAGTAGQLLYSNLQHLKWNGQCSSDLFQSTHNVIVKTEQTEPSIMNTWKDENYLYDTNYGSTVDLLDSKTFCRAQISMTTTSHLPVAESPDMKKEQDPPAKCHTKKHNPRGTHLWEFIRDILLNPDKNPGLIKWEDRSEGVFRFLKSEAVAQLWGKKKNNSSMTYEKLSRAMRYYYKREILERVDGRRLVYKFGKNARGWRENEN
Procedure, shortened: as §1

SPI1 = SPI1 (Homo sapiens, UniProt P17947 1-270)
Procedure, shortened: as §1

SPIB = SPIB (Homo sapiens, UniProt Q01892 1-262)
Procedure, shortened: as §1

ELK3 = target: T6, ELK3 (Homo sapiens, UniProt P41970 1-407)
T6 sequence: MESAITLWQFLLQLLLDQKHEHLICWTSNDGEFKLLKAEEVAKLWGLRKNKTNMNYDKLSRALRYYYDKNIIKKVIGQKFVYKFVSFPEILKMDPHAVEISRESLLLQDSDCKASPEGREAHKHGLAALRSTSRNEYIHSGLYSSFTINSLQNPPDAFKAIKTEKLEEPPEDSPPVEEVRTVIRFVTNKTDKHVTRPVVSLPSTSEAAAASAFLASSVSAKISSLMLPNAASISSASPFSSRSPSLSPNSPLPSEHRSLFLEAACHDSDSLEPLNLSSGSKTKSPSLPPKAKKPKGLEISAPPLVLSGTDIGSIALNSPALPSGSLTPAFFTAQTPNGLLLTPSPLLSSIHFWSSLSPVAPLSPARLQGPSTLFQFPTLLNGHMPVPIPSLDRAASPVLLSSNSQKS
Procedure, shortened: as §1

Chain of ELF1 (P32519 whole entry): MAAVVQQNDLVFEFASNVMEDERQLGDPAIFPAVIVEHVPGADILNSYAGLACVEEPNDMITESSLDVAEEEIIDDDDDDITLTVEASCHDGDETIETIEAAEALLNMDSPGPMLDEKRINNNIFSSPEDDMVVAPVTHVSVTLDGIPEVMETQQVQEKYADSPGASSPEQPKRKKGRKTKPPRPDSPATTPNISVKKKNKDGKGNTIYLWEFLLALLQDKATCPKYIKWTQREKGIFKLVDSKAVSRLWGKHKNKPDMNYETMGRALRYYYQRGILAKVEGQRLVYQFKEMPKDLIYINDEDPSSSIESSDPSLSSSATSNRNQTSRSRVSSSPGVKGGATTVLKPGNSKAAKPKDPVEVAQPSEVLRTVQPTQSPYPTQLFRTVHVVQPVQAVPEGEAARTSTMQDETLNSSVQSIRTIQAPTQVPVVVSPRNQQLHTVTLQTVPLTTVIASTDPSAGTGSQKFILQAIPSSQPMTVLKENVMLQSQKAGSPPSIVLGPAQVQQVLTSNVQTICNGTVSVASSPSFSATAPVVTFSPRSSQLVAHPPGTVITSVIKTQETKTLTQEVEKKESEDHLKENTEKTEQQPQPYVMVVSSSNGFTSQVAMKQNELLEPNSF
Chain of SPIB (Q01892 whole entry): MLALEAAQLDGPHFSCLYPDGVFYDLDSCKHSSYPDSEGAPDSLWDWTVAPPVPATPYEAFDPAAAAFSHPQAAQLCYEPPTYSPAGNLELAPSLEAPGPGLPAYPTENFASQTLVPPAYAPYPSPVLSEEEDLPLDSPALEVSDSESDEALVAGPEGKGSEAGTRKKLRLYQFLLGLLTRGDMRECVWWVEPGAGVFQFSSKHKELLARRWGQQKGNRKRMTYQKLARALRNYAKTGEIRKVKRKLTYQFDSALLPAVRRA

Sequence | binding signal (FLI1) | binding signal (ELK1) | binding signal (GABPA) | binding signal (ERG) | binding signal (ELF1) | binding signal (EHF) | binding signal (SPI1) | binding signal (SPIB) | binding signal (ELK3)
CTACGT | 1.29 fold enrichment (6-mer frequency, TF over GST control) | 1.23 fold enrichment (6-mer frequency, TF over GST control) | 1.18 fold enrichment (6-mer frequency, TF over GST control) | 1.19 fold enrichment (6-mer frequency, TF over GST control) | 1.13 fold enrichment (6-mer frequency, TF over GST control) | 1.25 fold enrichment (6-mer frequency, TF over GST control) | 1.08 fold enrichment (6-mer frequency, TF over GST control) | 1.27 fold enrichment (6-mer frequency, TF over GST control) | 1.31 fold enrichment (6-mer frequency, TF over GST control)
TTTGGC | 1.33 fold enrichment (6-mer frequency, TF over GST control) | 1.27 fold enrichment (6-mer frequency, TF over GST control) | 1.25 fold enrichment (6-mer frequency, TF over GST control) | 1.12 fold enrichment (6-mer frequency, TF over GST control) | 1.27 fold enrichment (6-mer frequency, TF over GST control) | 1.2 fold enrichment (6-mer frequency, TF over GST control) | 1.22 fold enrichment (6-mer frequency, TF over GST control) | 1.29 fold enrichment (6-mer frequency, TF over GST control) | 1.1 fold enrichment (6-mer frequency, TF over GST control)
CTATCG | 1.13 fold enrichment (6-mer frequency, TF over GST control) | 1.14 fold enrichment (6-mer frequency, TF over GST control) | 1.05 fold enrichment (6-mer frequency, TF over GST control) | 1.09 fold enrichment (6-mer frequency, TF over GST control) | 1.11 fold enrichment (6-mer frequency, TF over GST control) | 1.07 fold enrichment (6-mer frequency, TF over GST control) | 1.13 fold enrichment (6-mer frequency, TF over GST control) | 1.11 fold enrichment (6-mer frequency, TF over GST control) | 1.08 fold enrichment (6-mer frequency, TF over GST control)
ATTAGG | 1.06 fold enrichment (6-mer frequency, TF over GST control) | 1.06 fold enrichment (6-mer frequency, TF over GST control) | 1.1 fold enrichment (6-mer frequency, TF over GST control) | 1.05 fold enrichment (6-mer frequency, TF over GST control) | 1.06 fold enrichment (6-mer frequency, TF over GST control) | 1.1 fold enrichment (6-mer frequency, TF over GST control) | 1.07 fold enrichment (6-mer frequency, TF over GST control) | 1.06 fold enrichment (6-mer frequency, TF over GST control) | 1.1 fold enrichment (6-mer frequency, TF over GST control)
GCTGCT | 1.32 fold enrichment (6-mer frequency, TF over GST control) | 1.24 fold enrichment (6-mer frequency, TF over GST control) | 1.24 fold enrichment (6-mer frequency, TF over GST control) | 1.29 fold enrichment (6-mer frequency, TF over GST control) | 1.41 fold enrichment (6-mer frequency, TF over GST control) | 1.34 fold enrichment (6-mer frequency, TF over GST control) | 1.19 fold enrichment (6-mer frequency, TF over GST control) | 1.29 fold enrichment (6-mer frequency, TF over GST control) | 1.27 fold enrichment (6-mer frequency, TF over GST control)
TCGTAC | 1.13 fold enrichment (6-mer frequency, TF over GST control) | 1.13 fold enrichment (6-mer frequency, TF over GST control) | 1.18 fold enrichment (6-mer frequency, TF over GST control) | 1.06 fold enrichment (6-mer frequency, TF over GST control) | 1.14 fold enrichment (6-mer frequency, TF over GST control) | 1.14 fold enrichment (6-mer frequency, TF over GST control) | 1.06 fold enrichment (6-mer frequency, TF over GST control) | 1.04 fold enrichment (6-mer frequency, TF over GST control) | 1.11 fold enrichment (6-mer frequency, TF over GST control)
TAAATA | 1.23 fold enrichment (6-mer frequency, TF over GST control) | 1.18 fold enrichment (6-mer frequency, TF over GST control) | 1.21 fold enrichment (6-mer frequency, TF over GST control) | 1.2 fold enrichment (6-mer frequency, TF over GST control) | 1.21 fold enrichment (6-mer frequency, TF over GST control) | 1.23 fold enrichment (6-mer frequency, TF over GST control) | 1.29 fold enrichment (6-mer frequency, TF over GST control) | 1.35 fold enrichment (6-mer frequency, TF over GST control) | 1.33 fold enrichment (6-mer frequency, TF over GST control)
